# Assay results from PubChem BioAssay (NCATS).
# Inconclusive results are not listed. Entries that show only a call come without a potency. Activity calls are given as the source filed them. Unless noted, calls come from the whole dose curve; as a rule, active = well fitted curve in the direction sought with a large enough effect; inconclusive = small, poorly fitted or top-dose-only effect, or another doubt; inactive = no such curve, though single readings can be large; an effect the other way counts as inactive or inconclusive.
# How the values were obtained:
# [1] = molecular target: Voltage-gated inwardly rectifying potassium channel KCNH2 (Homo sapiens) (UniProt Q12809); assay: qHTS Assay for Small Molecule Inhibitors of the Human hERG Channel Activity (AID 588834);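 note: top concentration of the series differs between compounds; lower thallium flux fluorescence means stronger hERG block; nearly all actives have a fitted effect of over 50% in size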
# Method in brief: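 Blockade is seen as reduced FluxOR thallium-flux fluorescence in U2OS cells expressing hERG from a BacMam construct, in Opti-MEM with 2% FCS. Concentration-response data fitted to the Hill equation for AC50.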
# [2] = molecular target: Luciferin 4-monooxygenase (Photinus pyralis) (UniProt P08659); assay: Biochemical firefly luciferase enzyme assay for NPC (AID 624030); note: nearly all actives have a fitted effect of over 70% in size; note: potency is the fitted concentration of half-maximal effect
# Method in brief: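 Direct inhibition of firefly luciferase enzyme (10 nM final, 50 mM Tris Acetate) assessed by luminescence within 5 minutes. Percent activity scaled between DMSO and PTC124 positive control, with concentration-effect curves classified by fit quality and response.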
# [3] = S16 Schwann cell viability assay (CellTiter-Glo assay) (AID 624031);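 note: cellular ATP luminescence as a viability measure; series mostly up to about 58 µM; nearly all actives have a fitted effect of over 70% in size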
# Method in brief: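 CellTiter-Glo ATP luminescence counter-screen in untransfected S16 rat Schwann cells, 24h compound exposure at 37 degree Celsius after overnight seeding (500-750 cells/well); response scaled between cell-free wells and DMSO (0% activity), curves classed by r2 and magnitude.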
# [4] = S16 Schwann cell PMP22 intronic element firefly luciferase assay (AID 624032); note: series mostly up to about 58 µM; nearly all actives have a fitted effect of over 30% in size
# Method in brief: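 Luciferase reporter of PMP22 intronic-element expression in stably transfected S16 rat Schwann cells, read by ONE-Glo luminescence after 24 h compound exposure at 37 C. Activity scaled between DMSO (0%) and positive-control PTC124; concentration-effect curves quality-classified.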
# [5] = S16 Schwann cell PMP22 intronic element beta-lactamase assay (AID 624044; calls by dose curve; note: nearly all actives have a fitted effect of over 15% in size; note: potency is the fitted concentration of half-maximal effect)
# Method in brief: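 Rat S16 Schwann cells with beta-Lac driven by a PMP22 intronic element, compound-treated 24 h at 37 °C. LiveBLAzer FRET B/G read: 460 nm normalized to potassium clavulanate vs DMSO; 535 nm FRET as viability; concentration-effect curves classified.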
# [6] = qHTS for Inhibitors of the vitamin D receptor (VDR): Hit Validation using a Texas Red Assay (AID 602201); conditions: VDR coregulator binding, Texas Red fluorescence polarization; agonist-bound VDR ligand-binding domain; note: potency is the fitted concentration of half-maximal effect
# Method in brief: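 After a 2-hour room-temperature incubation, polarization of Texas-Red emission was read (Ex 595 nm/Em 615 nm). Final mix contained 7 nM Texas Red, 1.5 uM VDR-LBD and LG19078.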
# Sequence of Luciferin 4-monooxygenase (Photinus pyralis) (P08659 whole entry, looked up): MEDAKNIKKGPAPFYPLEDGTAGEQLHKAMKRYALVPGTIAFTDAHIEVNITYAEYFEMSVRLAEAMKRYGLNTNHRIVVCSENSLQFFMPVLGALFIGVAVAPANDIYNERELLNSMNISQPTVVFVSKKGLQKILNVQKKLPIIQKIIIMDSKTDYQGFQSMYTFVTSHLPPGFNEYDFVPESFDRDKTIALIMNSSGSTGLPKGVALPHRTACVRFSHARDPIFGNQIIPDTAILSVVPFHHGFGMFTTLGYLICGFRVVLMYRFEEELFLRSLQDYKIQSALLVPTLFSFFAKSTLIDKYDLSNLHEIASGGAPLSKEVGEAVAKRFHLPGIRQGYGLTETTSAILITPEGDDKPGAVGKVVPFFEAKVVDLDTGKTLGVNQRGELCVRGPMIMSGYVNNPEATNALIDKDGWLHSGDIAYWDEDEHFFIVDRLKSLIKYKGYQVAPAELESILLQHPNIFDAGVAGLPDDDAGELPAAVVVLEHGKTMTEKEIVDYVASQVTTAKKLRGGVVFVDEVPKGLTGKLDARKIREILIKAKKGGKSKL
# Sequence of Voltage-gated inwardly rectifying potassium channel KCNH2 (Homo sapiens) (Q12809 whole entry, looked up): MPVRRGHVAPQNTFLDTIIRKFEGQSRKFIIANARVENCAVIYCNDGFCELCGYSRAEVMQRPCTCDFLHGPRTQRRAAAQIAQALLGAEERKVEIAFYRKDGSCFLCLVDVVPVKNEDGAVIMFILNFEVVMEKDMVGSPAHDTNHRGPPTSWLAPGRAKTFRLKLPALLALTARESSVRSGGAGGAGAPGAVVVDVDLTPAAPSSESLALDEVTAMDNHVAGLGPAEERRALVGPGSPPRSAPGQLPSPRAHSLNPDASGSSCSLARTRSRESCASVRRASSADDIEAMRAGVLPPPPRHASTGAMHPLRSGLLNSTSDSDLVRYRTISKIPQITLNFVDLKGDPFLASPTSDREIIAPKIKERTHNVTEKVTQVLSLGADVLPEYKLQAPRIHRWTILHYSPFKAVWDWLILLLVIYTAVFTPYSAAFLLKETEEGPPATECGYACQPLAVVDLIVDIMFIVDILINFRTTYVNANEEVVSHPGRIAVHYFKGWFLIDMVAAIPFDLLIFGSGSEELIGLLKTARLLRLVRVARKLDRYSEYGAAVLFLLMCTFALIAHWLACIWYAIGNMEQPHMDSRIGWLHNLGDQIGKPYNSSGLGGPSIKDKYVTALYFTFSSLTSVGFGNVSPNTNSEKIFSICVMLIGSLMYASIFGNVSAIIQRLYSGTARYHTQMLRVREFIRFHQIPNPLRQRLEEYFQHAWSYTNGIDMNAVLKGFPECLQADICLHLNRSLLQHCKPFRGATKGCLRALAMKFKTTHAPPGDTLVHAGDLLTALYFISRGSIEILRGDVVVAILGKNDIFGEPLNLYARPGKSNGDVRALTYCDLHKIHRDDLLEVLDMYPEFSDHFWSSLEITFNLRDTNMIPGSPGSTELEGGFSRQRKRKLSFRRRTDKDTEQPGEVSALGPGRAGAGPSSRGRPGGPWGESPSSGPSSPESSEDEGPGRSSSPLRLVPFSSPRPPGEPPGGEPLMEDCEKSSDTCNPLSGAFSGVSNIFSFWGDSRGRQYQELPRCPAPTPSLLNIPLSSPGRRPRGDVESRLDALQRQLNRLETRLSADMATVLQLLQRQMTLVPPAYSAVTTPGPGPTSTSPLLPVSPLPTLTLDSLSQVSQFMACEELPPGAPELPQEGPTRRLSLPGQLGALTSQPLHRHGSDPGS
smiles,measurement,setting,value
CN(C)CCn1nnnc1SCC1=C(C(=O)O)N2C(=O)[C@@H](NC(=O)Cc3csc(N)n3)[C@H]2SC1,Potency,[1],inactive
O=C(Nc1cccc(C(=O)Nc2ccc(S(=O)(=O)O)c3cc(S(=O)(=O)O)cc(S(=O)(=O)O)c23)c1)Nc1cccc(C(=O)Nc2ccc(S(=O)(=O)O)c3cc(S(=O)(=O)O)cc(S(=O)(=O)O)c23)c1,Potency,[1],inactive
Cc1ccc(O)c(-n2nc3ccccc3n2)c1,Potency,[1],inactive
same,Potency,[2],2.87 µM (active)
same,Potency,[3],inactive
same,Potency,[4],inactive
same,Potency,[5],inactive
Cc1onc(-c2c(F)cccc2Cl)c1C(=O)N[C@@H]1C(=O)N2[C@@H]1SC(C)(C)[C@@H]2C(=O)O,Potency,[1],inactive
CCCCC1C(=O)N(c2ccccc2)N(c2ccc(O)cc2)C1=O (stereo not drawn),Potency,[1],inactive
same,Potency,[6],15.8 µM (active)
CN(C)[C@@H]1C(=O)C(C(=O)NCN2CCCC2)=C(O)[C@@]2(O)C(=O)C3=C(O)c4c(O)cccc4[C@@](C)(O)C3C[C@@H]12 (stereo partly drawn),Potency,[1],inactive
CC[C@H]1OC(=O)[C@H](C)C(=O)[C@H](C)[C@@H](O[C@@H]2O[C@H](C)C[C@H](N(C)C)[C@H]2O)[C@](C)(OC)C[C@@H](C)C(=O)[C@H](C)[C@H]2N(CCCCn3cnc(-c4cccnc4)c3)C(=O)O[C@]12C,Potency,[1],inactive
CO/N=C(\C(=O)N[C@@H]1C(=O)N2C(C(=O)O)=C(COC(C)=O)CS[C@H]12)c1csc(N)n1 (stereo in doubt),Potency,[1],inactive
CC(C(=O)O)c1ccc(C(=O)c2ccccc2)s1 (stereo not drawn),Potency,[1],inactive
Oc1c(Br)cc(Br)c2cccnc12,Potency,[1],inactive
same,Potency,[2],inactive
same,Potency,[3],inactive
same,Potency,[4],inactive
same,Potency,[5],19.9 µM (active)
C=C/C(C)=C/[C@@]1(C)SC(=O)C(C)=C1O,Potency,[1],inactive
COc1cc(NC(C)CCCN)c2ncccc2c1 (stereo not drawn),Potency,[1],inactive
CCOC(=O)c1ccccc1O,Potency,[1],inactive
same,Potency,[2],inactive
same,Potency,[3],inactive
same,Potency,[4],inactive
same,Potency,[5],inactive
CC(C(=O)O)c1ccc(C(=O)c2cccs2)cc1 (stereo not drawn),Potency,[1],inactive
CO[C@H]1C[C@@H]2CC[C@@H](C)[C@@](O)(O2)C(=O)C(=O)N2CCCC[C@H]2C(=O)O[C@H]([C@H](C)C[C@@H]2CC[C@@H](O)[C@H](OC)C2)CC(=O)[C@H](C)C=C(C)[C@@H](O)[C@@H](OC)C(=O)[C@H](C)C[C@H](C)/C=C/C=CC=C1C,Potency,[1],inactive
O=C(O)Cc1ccc(-c2ccccc2)cc1,Potency,[1],inactive
same,Potency,[2],inactive
same,Potency,[3],inactive
same,Potency,[4],inactive
O=C(O)[C@H](CC(=O)N1C[C@H]2CCCC[C@H]2C1)Cc1ccccc1,Potency,[1],inactive
same,Potency,[2],inactive
same,Potency,[3],inactive
same,Potency,[4],inactive
CC(C)(C)NCC(O)COc1nsnc1N1CCOCC1 (stereo not drawn),Potency,[1],inactive
COc1cc2c3cc1Oc1cc(ccc1O)C[C@@H]1c4c(cc(OC)c(O)c4Oc4ccc(cc4)C[C@@H]3N(C)CC2)CC[N+]1(C)C,Potency,[1],inactive
same,Potency,[2],inactive
same,Potency,[3],inactive
same,Potency,[4],inactive
CCCCC[C@H](O)/C=C/[C@@H]1[C@@H](C/C=C\CCCC(=O)O)[C@@H](O)C[C@H]1O,Potency,[1],inactive
same,Potency,[2],inactive
same,Potency,[3],inactive
same,Potency,[4],inactive
same,Potency,[5],inactive
CN[C@H](CC(C)C)C(=O)N[C@H]1C(=O)N[C@@H](CC(N)=O)C(=O)N[C@H]2C(=O)N[C@H]3C(=O)N[C@H](C(=O)N[C@H](C(=O)O)c4cc(O)cc(O)c4-c4cc3ccc4O)[C@H](O)c3ccc(c(Cl)c3)Oc3cc2cc(c3O[C@@H]2O[C@H](CO)[C@@H](O)[C@H](O)[C@H]2O[C@H]2C[C@](C)(N)[C@H](O)[C@H](C)O2)Oc2ccc(cc2Cl)[C@H]1O,Potency,[1],inactive
CC[C@@H](C)[C@H]1O[C@]2(CC[C@@H]1C)C[C@@H]1C[C@@H](C/C=C(\C)[C@@H](O[C@H]3C[C@H](OC)[C@@H](O[C@H]4C[C@H](OC)[C@@H](O)[C@H](C)O4)[C@H](C)O3)[C@@H](C)/C=C/C=C3\CO[C@@H]4[C@H](O)C(C)=C[C@@H](C(=O)O1)[C@]34O)O2,Potency,[1],inactive
CC1(C)[C@@H](O[C@H]2O[C@H](C(=O)O)[C@@H](O)[C@H](O)[C@H]2O[C@@H]2O[C@H](C(=O)O)[C@@H](O)[C@H](O)[C@H]2O)CC[C@]2(C)[C@H]3C(=O)C=C4[C@@H]5C[C@@](C)(C(=O)O)CC[C@]5(C)CC[C@@]4(C)[C@]3(C)CC[C@@H]12,Potency,[1],inactive
O=C(O)COc1ccc(C(=O)c2cccs2)c(Cl)c1Cl,Potency,[1],inactive
same,Potency,[2],inactive
same,Potency,[3],inactive
same,Potency,[4],inactive
same,Potency,[5],inactive
CC1(C)C[C@@H]1C(=O)N/C(=C\CCCCSC[C@H](N)C(=O)O)C(=O)O,Potency,[1],inactive
same,Potency,[2],inactive
same,Potency,[3],inactive
same,Potency,[4],inactive
